In the supplement of paper PMC10849652:
About 8,800 targets were measured; listed, in parts, are those with a hit and a random draw of the rest. About 0.5% of all pairs of compound and target were hits.

Columns and labels:
Assay in all cases: log2 fold change, soluble protein after heating vs DMSO (PISA); higher = thermal stabilisation; K562 lysate, 10 uM; active = over 0.2 and 3.5 SD of the protein, either way, in both replicates (recomputed)
[1] = compound: CS(=O)(=O)CCNCc1ccc(-c2ccc3ncnc(Nc4ccc(OCc5cccc(F)c5)c(Cl)c4)c3c2)o1 [lapatinib]
In short: (§1)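 K562 pellets were dounce-homogenised in PBS pH 7.4 with 1 mM MgCl2, and the crude extract at 1 mg/mL protein was treated with 10 μM compound for 30 min. Aliquots were heated for 3 min across 48°C-58°C, pooled, and brought to 0.5% NP-40 at 4°C; soluble protein was the supernatant after 21,000xg for 90 min. Soluble protein was quantified by TMTpro 16plex LC-MS/MS with channel sums equalised, and reported as log2 fold change in thermal stability against DMSO controls, with values from duplicates.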

[2] = compound: CS(=O)(=O)N1CCN(Cc2cc3nc(-c4cccc5[nH]ncc45)nc(N4CCOCC4)c3s2)CC1 [pictilisib]
In short: as §1

[3] = compound: C[C@@H](Oc1cc(-c2cnn(C3CCNCC3)c2)cnc1N)c1c(Cl)ccc(F)c1Cl [crizotinib]
In short: as §1

[4] = compound: C[C@H](C1=CC=C(C=C1)C(=O)NC2=C3C=CNC3=NC=C2)N
In short: as §1

[5] = compound: C[C@H](Nc1ncnc2nc[nH]c12)c1cc2cccc(Cl)c2c(=O)n1-c1ccccc1 [duvelisib]
In short: as §1

[6] = compound: Cc1cc(Nc2cc(CN3CCOCC3)c3nc(C)c(Cc4ccc(Cl)cc4F)n3n2)n[nH]1 [gandotinib]
In short: as §1

[7] = compound: Cc1cc(Nc2cc(N3CCN(C)CC3)nc(Sc3ccc(NC(=O)C4CC4)cc3)n2)n[nH]1 [tozasertib]
In short: as §1

[8] = compound: Cc1ccc(-n2nc(C(C)(C)C)cc2NC(=O)Nc2ccc(OCCN3CCOCC3)c3ccccc23)cc1 [doramapimod]
In short: as §1

[9] = compound: Cc1ccc(NC(=O)c2ccc(CN3CC[C@H](N(C)C)C3)c(C(F)(F)F)c2)cc1Nc1nccc(-c2cncnc2)n1 [bafetinib]
In short: as §1

[10] = compound: Cc1cccc(CC(=O)N2CCc3c2ccc(-c2cn(C)c4ncnc(N)c24)c3F)n1
In short: as §1

Measured: log2 fold change

MAPK8 isoform 3 (UniProt P45983)
Sequence of UniProt P45983 (P45983 whole entry, looked up): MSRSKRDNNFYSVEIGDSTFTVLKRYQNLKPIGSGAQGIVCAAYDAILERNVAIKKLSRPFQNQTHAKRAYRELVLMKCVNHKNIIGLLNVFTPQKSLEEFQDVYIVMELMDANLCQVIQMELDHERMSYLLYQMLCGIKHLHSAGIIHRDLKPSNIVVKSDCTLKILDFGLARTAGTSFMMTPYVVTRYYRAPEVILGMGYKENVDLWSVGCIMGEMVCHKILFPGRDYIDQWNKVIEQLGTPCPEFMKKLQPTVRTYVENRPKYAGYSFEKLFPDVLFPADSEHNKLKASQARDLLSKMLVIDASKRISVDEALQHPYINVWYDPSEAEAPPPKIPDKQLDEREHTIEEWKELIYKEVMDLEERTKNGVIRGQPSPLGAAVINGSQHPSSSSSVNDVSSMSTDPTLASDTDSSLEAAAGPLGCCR
inactive: [1] -0.042 | [2] 0.192 | [3] -0.089 | [4] -0.022 | [5] -0.07 | [6] 0.281 | [7] -0.007 | [8] -0.049 | [9] -0.014 | [10] -0.037

MINDY1 isoform 3 (UniProt Q8N5J2)
inactive: [1] -0.002 | [2] 0 | [3] -0.045 | [5] 0.051 | [7] -0.036 | [8] 0.051 | [9] -0.11

MBOAT2 (UniProt Q6ZWT7)
inactive: [1] -0.067 | [2] 0.061 | [3] -0.005 | [4] -0.175 | [5] 0.009 | [7] 0.106 | [8] -0.12 | [9] -0.049 | [10] 0.281
active: [6] 0.319

MGST3 (UniProt O14880)
Sequence of UniProt O14880 (O14880 whole entry, looked up): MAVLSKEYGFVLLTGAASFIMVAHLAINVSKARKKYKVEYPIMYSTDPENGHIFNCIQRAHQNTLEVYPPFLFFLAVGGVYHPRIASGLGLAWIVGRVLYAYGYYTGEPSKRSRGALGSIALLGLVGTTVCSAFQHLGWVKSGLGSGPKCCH
inactive: [1] 0.01 | [2] -0.017 | [3] 0.004 | [4] 0.23 | [5] -0.02 | [6] -0.078 | [7] -0.035 | [8] -0.025 | [9] -0.048 | [10] -0.087

MCUB (UniProt Q9NWR8)
Sequence of UniProt Q9NWR8 (Q9NWR8 whole entry, looked up): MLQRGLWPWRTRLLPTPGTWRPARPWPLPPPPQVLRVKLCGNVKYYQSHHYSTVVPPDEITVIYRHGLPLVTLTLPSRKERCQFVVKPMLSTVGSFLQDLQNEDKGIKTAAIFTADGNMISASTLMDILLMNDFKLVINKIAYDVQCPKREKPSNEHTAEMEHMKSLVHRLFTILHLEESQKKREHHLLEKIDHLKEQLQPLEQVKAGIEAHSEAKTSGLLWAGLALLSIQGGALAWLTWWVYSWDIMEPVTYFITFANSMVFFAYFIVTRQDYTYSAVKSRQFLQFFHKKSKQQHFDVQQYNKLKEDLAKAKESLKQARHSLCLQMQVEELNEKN
inactive: [1] 0.044 | [2] 0.088 | [3] -0.17 | [4] 0.187 | [5] -0.018 | [6] -0.347 | [8] 0.05 | [9] -0.045 | [10] -0.016

MAP2K2 (UniProt P36507)
inactive: [1] -0.048 | [2] 0.015 | [3] 0.039 | [4] 0.207 | [5] 0.012 | [6] -0.065 | [7] 0.282 | [8] -0.058 | [9] -0.063 | [10] -0.015

MRPL35 (UniProt Q9NZE8)
inactive: [1] 0.051 | [2] 0.001 | [3] 0.01 | [4] -0.207 | [5] -0.054 | [6] 0 | [8] -0.023 | [9] -0.02 | [10] 0.039

LIMK1 (UniProt P53667)
Sequence of UniProt P53667 (P53667 whole entry, looked up): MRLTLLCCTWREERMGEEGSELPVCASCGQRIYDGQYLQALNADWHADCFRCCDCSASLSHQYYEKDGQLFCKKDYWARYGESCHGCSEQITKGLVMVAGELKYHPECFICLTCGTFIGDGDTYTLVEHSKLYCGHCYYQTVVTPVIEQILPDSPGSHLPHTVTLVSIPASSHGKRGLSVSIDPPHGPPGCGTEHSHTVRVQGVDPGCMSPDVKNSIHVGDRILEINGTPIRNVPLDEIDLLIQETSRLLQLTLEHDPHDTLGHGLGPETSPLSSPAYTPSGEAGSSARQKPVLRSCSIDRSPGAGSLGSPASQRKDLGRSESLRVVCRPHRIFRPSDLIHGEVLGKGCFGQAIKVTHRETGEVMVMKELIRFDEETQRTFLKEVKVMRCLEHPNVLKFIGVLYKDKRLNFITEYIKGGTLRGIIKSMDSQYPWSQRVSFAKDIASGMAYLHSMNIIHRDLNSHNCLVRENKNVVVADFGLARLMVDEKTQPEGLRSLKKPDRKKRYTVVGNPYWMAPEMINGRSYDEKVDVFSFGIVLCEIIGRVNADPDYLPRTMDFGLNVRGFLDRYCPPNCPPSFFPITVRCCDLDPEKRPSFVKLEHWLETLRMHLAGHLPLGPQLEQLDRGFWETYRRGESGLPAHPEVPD
inactive: [1] 0.049 | [2] -0.087 | [3] 0.276 | [4] 0.029 | [5] 0.109 | [6] -0.03 | [7] 0.096 | [8] -0.009 | [9] -0.348 | [10] 0.138

MMS22L (UniProt Q6ZRQ5)
inactive: [1] -0.101 | [2] -0.034 | [3] 0.113 | [4] 0.065 | [5] -0.106 | [6] -0.169 | [7] 0.087 | [8] -0.018 | [9] -0.152 | [10] -0.029

MAP4K4 isoform 3 (UniProt O95819)
inactive: [1] -0.061 | [2] -0.049 | [4] 0.201 | [5] 0.078 | [6] -0.088 | [7] 0.014 | [8] 0.087 | [9] 0.03 | [10] -0.01

MAPK3 (UniProt P27361)
inactive: [1] -0.028 | [2] 0 | [3] -0.01 | [4] -0.021 | [5] -0.01 | [6] 0.089 | [7] -0.038 | [8] -0.023 | [9] 0.021 | [10] -0.043

MAPK6 (UniProt Q16659)
Sequence of UniProt Q16659 (Q16659 whole entry, looked up): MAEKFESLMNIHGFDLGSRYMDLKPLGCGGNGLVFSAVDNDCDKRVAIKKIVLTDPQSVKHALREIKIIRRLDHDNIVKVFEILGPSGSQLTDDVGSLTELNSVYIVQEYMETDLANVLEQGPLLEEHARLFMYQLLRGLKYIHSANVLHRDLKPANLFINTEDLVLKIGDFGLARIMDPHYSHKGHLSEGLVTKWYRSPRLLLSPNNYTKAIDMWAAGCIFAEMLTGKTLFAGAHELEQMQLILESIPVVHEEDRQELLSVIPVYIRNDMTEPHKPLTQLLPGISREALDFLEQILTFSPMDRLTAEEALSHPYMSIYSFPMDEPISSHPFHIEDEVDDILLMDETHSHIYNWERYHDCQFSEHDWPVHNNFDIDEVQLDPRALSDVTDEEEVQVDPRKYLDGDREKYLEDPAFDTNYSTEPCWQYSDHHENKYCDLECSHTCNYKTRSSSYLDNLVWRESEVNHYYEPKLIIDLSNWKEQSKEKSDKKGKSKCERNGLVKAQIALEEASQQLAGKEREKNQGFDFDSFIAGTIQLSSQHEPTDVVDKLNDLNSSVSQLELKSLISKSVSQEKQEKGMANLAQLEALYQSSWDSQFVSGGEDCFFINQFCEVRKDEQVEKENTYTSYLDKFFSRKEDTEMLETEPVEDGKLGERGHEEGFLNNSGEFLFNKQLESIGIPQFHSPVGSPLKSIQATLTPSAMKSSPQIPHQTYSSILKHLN
inactive: [1] -0.038 | [2] -0.021 | [3] 0.025 | [4] 0.075 | [5] -0.008 | [6] -0.042 | [7] -0.024 | [8] -0.006 | [9] -0.028 | [10] -0.045

KIF4B (UniProt Q2VIQ3)
inactive: [1] 0.03 | [2] -0.001 | [3] -0.02 | [4] 0.029 | [5] -0.023 | [6] -0.051 | [7] -0.033 | [8] 0.015 | [9] -0.04 | [10] 0.035

MICU1 isoform 3 (UniProt Q9BPX6)
Sequence of UniProt Q9BPX6 (Q9BPX6 whole entry, looked up): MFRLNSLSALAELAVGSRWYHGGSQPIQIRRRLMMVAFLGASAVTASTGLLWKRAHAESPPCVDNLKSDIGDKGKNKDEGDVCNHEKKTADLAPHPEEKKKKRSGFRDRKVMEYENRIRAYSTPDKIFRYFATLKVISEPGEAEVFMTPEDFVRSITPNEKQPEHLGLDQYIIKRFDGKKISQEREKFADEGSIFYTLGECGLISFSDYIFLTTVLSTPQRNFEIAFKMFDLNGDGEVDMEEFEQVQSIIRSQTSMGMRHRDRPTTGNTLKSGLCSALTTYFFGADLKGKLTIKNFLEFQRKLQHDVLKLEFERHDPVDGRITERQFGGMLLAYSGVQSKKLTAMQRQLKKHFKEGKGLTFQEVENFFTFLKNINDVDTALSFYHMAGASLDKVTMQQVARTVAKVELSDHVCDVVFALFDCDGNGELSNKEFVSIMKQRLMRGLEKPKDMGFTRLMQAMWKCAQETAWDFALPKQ
active: [4] 0.253 | [6] -0.408
inactive: [1] -0.052 | [2] -0.053 | [3] -0.107 | [5] -0.007 | [7] 0.049 | [8] -0.008 | [9] -0.077 | [10] -0.209

MAPK14 (UniProt Q16539)
Sequence of UniProt Q16539 (Q16539 whole entry, looked up): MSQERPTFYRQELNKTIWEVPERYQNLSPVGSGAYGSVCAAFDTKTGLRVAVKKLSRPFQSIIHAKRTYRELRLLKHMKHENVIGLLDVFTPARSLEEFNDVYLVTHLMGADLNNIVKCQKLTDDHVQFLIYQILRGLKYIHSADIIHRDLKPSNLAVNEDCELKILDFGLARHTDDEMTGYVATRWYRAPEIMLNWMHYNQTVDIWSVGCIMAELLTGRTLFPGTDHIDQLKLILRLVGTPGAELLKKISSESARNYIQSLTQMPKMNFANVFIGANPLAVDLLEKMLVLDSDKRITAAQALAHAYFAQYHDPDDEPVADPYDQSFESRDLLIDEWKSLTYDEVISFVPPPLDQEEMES
inactive: [1] -0.047 | [2] -0.004 | [3] -0.094 | [4] -0.034 | [5] -0.026 | [6] -0.037 | [7] 0.009 | [10] 0.015
active: [9] 1.03

MANEA (UniProt Q5SRI9)
Sequence of UniProt Q5SRI9 (Q5SRI9 whole entry, looked up): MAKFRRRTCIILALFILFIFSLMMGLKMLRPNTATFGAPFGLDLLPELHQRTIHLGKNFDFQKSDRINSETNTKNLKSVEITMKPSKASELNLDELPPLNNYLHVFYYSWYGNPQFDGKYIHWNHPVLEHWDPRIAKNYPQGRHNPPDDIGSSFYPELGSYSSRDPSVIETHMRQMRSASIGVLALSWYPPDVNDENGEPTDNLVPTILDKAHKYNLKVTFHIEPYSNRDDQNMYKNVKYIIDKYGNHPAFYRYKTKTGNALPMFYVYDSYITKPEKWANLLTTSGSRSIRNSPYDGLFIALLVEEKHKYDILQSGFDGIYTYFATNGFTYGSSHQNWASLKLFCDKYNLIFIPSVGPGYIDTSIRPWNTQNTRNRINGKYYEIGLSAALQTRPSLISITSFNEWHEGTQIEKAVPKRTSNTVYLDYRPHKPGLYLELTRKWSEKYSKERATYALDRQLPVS
active: [4] -0.464 | [6] 0.365
inactive: [1] -0.01 | [2] 0.008 | [3] -0.023 | [5] 0.036 | [7] 0.035 | [8] 0.034 | [9] 0.007 | [10] 0.278

LEPROT (UniProt O15243)
inactive: [1] -0.058 | [2] 0 | [3] -0.069 | [4] -0.019 | [6] 0.054 | [7] -0.116 | [8] 0 | [9] -0.067 | [10] 0.056

METTL21A (UniProt Q8WXB1)
inactive: [1] 0.004 | [2] 0.06 | [3] -0.043 | [4] -0.083 | [5] 0.131 | [6] 0.038 | [8] -0.081 | [9] -0.04 | [10] 0.016

MAD2L1BP isoform 3 (UniProt Q15013)
inactive: [1] 0.017 | [2] -0.155 | [3] -0.094 | [4] 0.022 | [5] 0.048 | [6] -0.009 | [7] -0.071 | [8] 0.12 | [9] -0.041 | [10] 0.008

MOSPD2 (UniProt Q8NHP6)
inactive: [1] 0.01 | [2] -0.036 | [3] -0.041 | [4] -0.076 | [5] -0.02 | [6] 0.003 | [7] 0.021 | [8] 0.022 | [9] -0.009 | [10] 0.1

MAP2K5 (UniProt Q13163)
inactive: [1] 0.038 | [2] -0.021 | [3] -0.109 | [4] 0.013 | [5] 0.152 | [6] -0.089 | [8] -0.017 | [9] -0.436 | [10] 0.105

MORC3 (UniProt Q14149)
inactive: [1] 0.021 | [2] -0.037 | [3] -0.02 | [4] 0.005 | [5] -0.001 | [6] -0.053 | [7] 0.001 | [8] 0.024 | [9] -0.001 | [10] 0.014

KRIT1 (UniProt O00522)
inactive: [1] -0.115 | [2] -0.058 | [3] -0.07 | [5] -0.001 | [7] -0.043 | [8] 0.016 | [9] -0.041

KLC4 isoform 3 (UniProt Q9NSK0)
inactive: [1] -0.002 | [2] -0.053 | [3] -0.027 | [4] 0.019 | [5] 0.029 | [6] -0.074 | [7] -0.021 | [8] 0.034 | [9] -0.018 | [10] 0.001

MAP4 isoform 5 (UniProt P27816)
inactive: [1] -0.089 | [2] -0.008 | [3] -0.034 | [5] 0.159 | [7] 0.008 | [8] -0.061 | [9] 0.081

MCU (UniProt Q8NE86)
Sequence of UniProt Q8NE86 (Q8NE86 whole entry, looked up): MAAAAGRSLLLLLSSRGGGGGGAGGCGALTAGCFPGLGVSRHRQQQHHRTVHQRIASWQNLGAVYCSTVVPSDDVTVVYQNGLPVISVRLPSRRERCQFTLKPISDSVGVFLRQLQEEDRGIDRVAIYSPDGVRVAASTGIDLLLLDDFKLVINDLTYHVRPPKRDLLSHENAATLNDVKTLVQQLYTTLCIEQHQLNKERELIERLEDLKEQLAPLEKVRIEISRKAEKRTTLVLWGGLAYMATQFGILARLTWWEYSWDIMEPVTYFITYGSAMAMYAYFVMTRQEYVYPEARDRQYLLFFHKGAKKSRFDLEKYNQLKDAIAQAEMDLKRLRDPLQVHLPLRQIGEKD
active: [6] -0.311
inactive: [1] -0.145 | [2] -0.041 | [3] -0.125 | [4] -0.03 | [5] 0.037 | [7] -0.02 | [8] 0.085 | [9] -0.108 | [10] 0.032

LIG3 (UniProt P49916)
inactive: [1] -0.007 | [2] 0.006 | [3] -0.044 | [4] -0.008 | [5] 0.01 | [6] -0.05 | [7] -0.004 | [8] 0.016 | [9] -0.046 | [10] 0.016

MME (UniProt P08473)
inactive: [1] 0.025 | [2] -0.024 | [3] 0.037 | [4] 0.037 | [5] 0.066 | [6] -0.002 | [8] 0.002 | [9] 0.058 | [10] 0.048

KLHL12 isoform 2 (UniProt Q53G59)
inactive: [1] 0.023 | [2] 0.048 | [3] 0.016 | [5] 0.084 | [8] 0.003 | [9] -0.131

MAP1S (UniProt Q66K74)
Sequence of UniProt Q66K74 (Q66K74 whole entry, looked up): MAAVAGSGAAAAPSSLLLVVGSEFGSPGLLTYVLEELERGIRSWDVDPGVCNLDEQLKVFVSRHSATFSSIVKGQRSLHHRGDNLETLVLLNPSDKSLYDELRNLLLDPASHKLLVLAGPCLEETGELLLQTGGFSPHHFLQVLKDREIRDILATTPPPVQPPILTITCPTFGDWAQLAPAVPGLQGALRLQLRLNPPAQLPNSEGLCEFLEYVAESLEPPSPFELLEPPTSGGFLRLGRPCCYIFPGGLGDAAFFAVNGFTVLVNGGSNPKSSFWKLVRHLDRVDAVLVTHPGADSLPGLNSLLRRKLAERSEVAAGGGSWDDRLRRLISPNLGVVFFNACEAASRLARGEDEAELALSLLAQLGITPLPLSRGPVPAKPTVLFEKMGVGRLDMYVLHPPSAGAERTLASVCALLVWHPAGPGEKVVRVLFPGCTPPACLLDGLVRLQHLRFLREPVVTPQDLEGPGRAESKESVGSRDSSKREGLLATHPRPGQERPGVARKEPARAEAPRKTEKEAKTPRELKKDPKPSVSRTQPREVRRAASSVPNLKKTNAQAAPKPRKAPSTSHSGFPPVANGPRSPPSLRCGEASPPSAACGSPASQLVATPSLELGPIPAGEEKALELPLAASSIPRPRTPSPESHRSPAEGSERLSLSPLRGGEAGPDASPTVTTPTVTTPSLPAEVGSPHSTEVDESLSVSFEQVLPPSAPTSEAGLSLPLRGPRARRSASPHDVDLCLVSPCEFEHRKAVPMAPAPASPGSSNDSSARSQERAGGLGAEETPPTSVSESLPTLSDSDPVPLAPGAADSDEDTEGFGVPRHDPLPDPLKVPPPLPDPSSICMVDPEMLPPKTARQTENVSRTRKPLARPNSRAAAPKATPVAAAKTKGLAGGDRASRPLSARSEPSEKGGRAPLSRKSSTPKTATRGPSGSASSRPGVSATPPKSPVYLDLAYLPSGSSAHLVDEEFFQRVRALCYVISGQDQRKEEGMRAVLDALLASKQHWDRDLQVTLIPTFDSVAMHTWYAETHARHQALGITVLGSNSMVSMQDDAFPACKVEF
inactive: [1] 0.009 | [2] -0.06 | [3] -0.016 | [4] -0.021 | [5] 0.004 | [6] -0.065 | [7] 0.035 | [8] 0.003 | [9] -0.03 | [10] 0.049

MCMBP isoform 2 (UniProt Q9BTE3)
inactive: [1] 0.154 | [2] -0.179 | [3] 0.14 | [5] -0.03 | [7] 0.013 | [8] -0.092 | [9] 0.235
